# Laboratory results: PubChem BioAssay
# A number with no mark means an inactive call.
# Experiment: cell viability in Huh7 cells, primary screen, cytotoxicity control for HCV replication inhibitor project, CellTiter-Glo luminescence, basal, 48 h (AID 1143);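 also: Huh7 hepatoma cells carrying a hepatitis C replication reporter with no stimulus; test concentration not given here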
# Conditions: Huh7 HCV replicon, higher = more signal, called active from +8 up or from −8 down
row,SMILES,z-score
1,CCOC(=O)C1=C[C@@H](C(C)(C)C)N(S(=O)(=O)c2ccc(C)cc2)[C@H]1c1ccc(OC)cc1,-4.94
2,CCCCC(=C=CC[C@H](O)c1ccccc1OCCO)CCO,-0.0854
3,C=CCC(OC(C)=O)[C@@H]1[C@@H](N(Cc2cccc3ccccc23)C(=O)c2ccc(C)cc2)c2cc(OCCCO)ccc2N1C(=O)Cc1ccc2ccccc2c1 (some centres undefined),-0.72
4,COC(=O)[C@@]1(Cc2ccc(F)cc2)[C@@H]2C(=CC(=O)[C@H]2CC(=O)C(=O)N2CCCC2)CN1C(=O)c1ccccc1,-4.86
5,COCCCNC(=O)[C@@]1(c2ccc([N+](=O)[O-])cc2)CC(=O)N(C2CCCCC2)[C@@H]1c1ccc(CO)cc1I,-3.87
6,C=CCOC(=O)[C@H]1[C@@H]2C(=O)O[C@@H](c3ccccc3)[C@@H](c3ccccc3)N2[C@@H](c2ccc(OCCOC(=O)[C@H]3C[C@H]4C(=O)NCC(=O)N4[C@H]3c3ccc(O)cc3)cc2)[C@]12C(=O)Nc1ccccc12,-0.525
7,CC1CC/C=C\[C@H]2OC34C=CCN(CCN5CCOCC5)C(=O)[C@H]3N(C(CO)C(C)C)C(=O)[C@@H]4C2C(=O)O1 (some centres undefined),0.211
8,CC(C)c1ccc(NN2C(C(O)c3ccccc3)C=CC3C(=O)N(c4ccccc4)C(=O)C32)cc1 (centres undefined),-0.0828
9,[N-]=[N+]=Nc1ccccc1C[C@@]1(C(=O)NCC(O)CO)N=C(c2ccc(OCCCO)cc2)O[C@@H]1c1ccccc1N=[N+]=[N-] (some centres undefined),-4.99
